Measured values from PubChem BioAssay (Tox21).
Inconclusive results are not listed. Calls of active or inactive are those of the source. Unless noted, the call rests on the fitted dose curve; in most records, active means well fitted curve in the direction sought with a large enough effect in the repeat runs; inconclusive means weak or mixed curves; inactive means no such curve, though single readings can be large; an effect the other way counts as inactive or inconclusive.

Key:
[1] = target: Estrogen receptor (Homo sapiens) (UniProt P03372); assay: qHTS assay to identify small molecule agonists of the estrogen receptor alpha (ER-alpha) signaling pathway in the presence of an antagonist (AID 1259383; calls by dose curve; further: top concentration of the series differs between compounds; on the % scale 0 is the no-effect control and ±100 the full control effect; nearly all actives have a fitted effect of over 15% in size)
Estrogen receptor (Homo sapiens), sequence (P03372 whole entry, looked up): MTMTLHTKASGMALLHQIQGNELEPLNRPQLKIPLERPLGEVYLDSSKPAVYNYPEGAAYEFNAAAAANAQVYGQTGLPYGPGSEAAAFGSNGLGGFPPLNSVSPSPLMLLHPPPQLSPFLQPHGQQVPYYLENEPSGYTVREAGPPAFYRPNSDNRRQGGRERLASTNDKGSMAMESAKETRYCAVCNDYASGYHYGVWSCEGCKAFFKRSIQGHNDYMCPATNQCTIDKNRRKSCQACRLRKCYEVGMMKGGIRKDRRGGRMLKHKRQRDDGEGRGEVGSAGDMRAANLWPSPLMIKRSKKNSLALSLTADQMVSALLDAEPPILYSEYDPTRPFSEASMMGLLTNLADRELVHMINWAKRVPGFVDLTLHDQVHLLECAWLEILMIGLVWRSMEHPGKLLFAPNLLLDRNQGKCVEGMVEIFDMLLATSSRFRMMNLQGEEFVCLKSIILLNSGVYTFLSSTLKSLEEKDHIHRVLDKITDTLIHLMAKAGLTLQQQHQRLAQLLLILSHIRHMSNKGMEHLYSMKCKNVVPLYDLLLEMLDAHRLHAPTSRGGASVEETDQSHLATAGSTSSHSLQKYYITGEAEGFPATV
How it was run: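 Stably transfected VM7Luc4E2 reporter cells, kept 5 days in charcoal-stripped serum, received ICI-182,780 at 10.0nM final before compound addition. Following 22hr incubation at 37C and 5% CO2, luciferase signal was read by luminescence.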

[2] = qHTS assay to identify small molecule agonists or antagonists of the thyroid stimulating hormone receptor (TSHR) signaling pathway - wild type cell line counter screen (AID 1259384; calls by dose curve; further: on the % scale 0 is the no-effect control and ±100 the full control effect)
How it was run: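 Wild-type Hek293 cells, 800/well, 18 h at 37C, then compound with Ro20-1724 for 30 min RT. cAMP by HTRF (cAMP-d2/anti-cAMP cryptate), 1 h RT, fluorescence read. 15 concentrations, triplicates.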

[3] = target: Thyrotropin receptor (Homo sapiens) (UniProt P16473); assay: qHTS assay to identify small molecule antagonists of the thyroid stimulating hormone receptor (TSHR) signaling pathway (AID 1259385; calls by dose curve; further: on the % scale 0 is the no-effect control and ±100 the full control effect; nearly all actives have a fitted effect of over 20% in size)
Thyrotropin receptor (Homo sapiens), sequence (P16473 whole entry, looked up): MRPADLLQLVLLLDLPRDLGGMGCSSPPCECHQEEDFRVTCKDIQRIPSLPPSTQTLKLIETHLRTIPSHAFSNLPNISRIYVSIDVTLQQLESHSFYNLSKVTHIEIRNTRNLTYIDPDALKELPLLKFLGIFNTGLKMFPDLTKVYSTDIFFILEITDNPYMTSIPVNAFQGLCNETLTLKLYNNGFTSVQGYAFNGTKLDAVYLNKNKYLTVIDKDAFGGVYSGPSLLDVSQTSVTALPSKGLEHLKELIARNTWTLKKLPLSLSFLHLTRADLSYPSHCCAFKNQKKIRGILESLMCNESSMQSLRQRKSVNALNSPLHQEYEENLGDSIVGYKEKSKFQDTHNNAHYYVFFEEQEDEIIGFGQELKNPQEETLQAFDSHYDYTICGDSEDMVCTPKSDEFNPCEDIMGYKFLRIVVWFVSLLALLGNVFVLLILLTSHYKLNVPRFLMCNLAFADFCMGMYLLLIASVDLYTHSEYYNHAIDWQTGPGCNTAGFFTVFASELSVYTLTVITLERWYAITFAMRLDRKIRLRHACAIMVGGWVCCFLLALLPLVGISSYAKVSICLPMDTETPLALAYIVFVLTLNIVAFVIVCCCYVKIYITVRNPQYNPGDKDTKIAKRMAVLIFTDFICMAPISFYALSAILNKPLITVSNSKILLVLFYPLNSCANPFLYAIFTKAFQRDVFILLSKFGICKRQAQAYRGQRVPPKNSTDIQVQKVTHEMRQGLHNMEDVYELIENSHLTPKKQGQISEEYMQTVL
How it was run: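 TSHR-HEK293 cells (800/well) plated 18 h, then compounds with Ro20-1724 and TSH at 1.5 ng/mL final, 30 min at room temperature. cAMP quantified by HTRF (cAMP-d2/anti-cAMP-cryptate, 1 h); 15 concentrations in triplicate.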

[4] = target: Progesterone receptor (Homo sapiens) (UniProt P06401); assay: qHTS assay to identify small molecule agonists of the progesterone receptor (PR) signaling pathway (AID 1346784; calls by dose curve; further: on the % scale 0 is the no-effect control and ±100 the full control effect; nearly all actives have a fitted effect of over 30% in size)
Progesterone receptor (Homo sapiens), sequence (P06401 whole entry, looked up): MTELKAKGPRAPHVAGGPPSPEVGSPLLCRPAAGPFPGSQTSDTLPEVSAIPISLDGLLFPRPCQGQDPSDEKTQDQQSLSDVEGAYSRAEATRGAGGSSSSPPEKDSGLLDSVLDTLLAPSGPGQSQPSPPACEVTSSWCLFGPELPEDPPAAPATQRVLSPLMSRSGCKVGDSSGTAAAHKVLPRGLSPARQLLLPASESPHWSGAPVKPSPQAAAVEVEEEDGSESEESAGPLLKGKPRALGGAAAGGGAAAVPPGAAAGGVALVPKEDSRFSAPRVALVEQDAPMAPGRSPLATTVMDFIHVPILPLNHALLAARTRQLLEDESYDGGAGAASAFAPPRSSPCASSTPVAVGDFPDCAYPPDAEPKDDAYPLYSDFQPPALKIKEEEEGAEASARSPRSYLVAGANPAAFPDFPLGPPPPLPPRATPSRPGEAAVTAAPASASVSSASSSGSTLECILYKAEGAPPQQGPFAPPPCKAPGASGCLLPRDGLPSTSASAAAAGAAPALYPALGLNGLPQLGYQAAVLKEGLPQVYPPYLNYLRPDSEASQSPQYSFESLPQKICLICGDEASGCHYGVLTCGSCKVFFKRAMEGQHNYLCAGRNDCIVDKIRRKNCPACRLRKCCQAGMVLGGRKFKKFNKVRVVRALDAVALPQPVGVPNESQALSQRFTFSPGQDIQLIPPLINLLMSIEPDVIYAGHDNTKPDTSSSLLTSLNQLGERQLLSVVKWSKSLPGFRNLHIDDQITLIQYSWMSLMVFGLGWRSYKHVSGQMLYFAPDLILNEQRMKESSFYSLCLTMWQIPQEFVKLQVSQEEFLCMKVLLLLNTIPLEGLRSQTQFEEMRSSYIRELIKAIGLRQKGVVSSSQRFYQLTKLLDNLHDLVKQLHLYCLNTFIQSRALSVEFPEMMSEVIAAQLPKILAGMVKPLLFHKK
How it was run: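 PR-UAS-bla HEK 293T cells carrying a UAS-driven beta-lactamase reporter were seeded in medium with 2% charcoal-stripped FBS, preincubated 6 hr at 37C, then exposed to compounds in DMSO for 16 hr; agonism was read by LiveBLAzer B/G FRET fluorescence.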

[5] = target: Progesterone receptor (Homo sapiens) (UniProt P06401); assay: qHTS assay to identify small molecule antagonists of the progesterone receptor (PR) signaling pathway (AID 1346795; active means well fitted inhibition curve with a large enough effect in the signal ratio in the repeat runs, not every such curve was filed as active; the % refers to the signal ratio; further: on the % scale 0 is the no-effect control and ±100 the full control effect)
How it was run: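 PR-UAS-bla HEK293T cells carrying a UAS-driven beta-lactamase reporter were plated in medium with 2% charcoal-stripped FBS and rested 6 hr at 37C. Compounds were added with 1 nM R5020 (final) for 16 hr, then FRET substrate loaded 2 hr at room temperature.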

[6] = qHTS assay to identify small molecule antagonists of the progesterone receptor (PR) signaling pathway - cell viability counter screen (AID 1346798); further: series mostly up to about 92 µM; on the % scale 0 is the no-effect control and ±100 the full control effect; nearly all actives have a fitted effect of over 50% in size
How it was run: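 PR-UAS-bla HEK293T cells in medium with 2% charcoal-stripped FBS were treated with compounds plus R5020 for 16 hr at 37C. Cell viability was then read by CellTiter-Glo luminescence after 30 min at room temperature in the same wells.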

[7] = qHTS assay to identify small molecule agonists of the progesterone receptor (PR) signaling pathway - cell viability counter screen (AID 1346799; calls by dose curve; further: on the % scale 0 is the no-effect control and ±100 the full control effect; nearly all actives have a fitted effect of over 45% in size)
How it was run: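 PR-UAS-bla HEK293T cells, 3,000 per well in medium with 2% charcoal-stripped FBS, were preincubated 6 hr at 37C, then exposed to compounds for 16 hr; viability was read as CellTiter-Glo luminescence after 30 min at room temperature.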

[8] = qHTS assay to identify small molecule antagonists of the TGF-beta/Smad signaling pathway - cell viability counter screen (AID 1346824); further: on the % scale 0 is the no-effect control and ±100 the full control effect; nearly all actives have a fitted effect of over 50% in size
How it was run: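 SBE-bla HEK 293T cells, incubated overnight, then compound plus 0.25 ng/mL TGF-beta1 (stock added) for 5 hr at 37 C. Viability was read in the same wells by CellTiter-Glo luminescence after 30 min at room temperature.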

[9] = qHTS assay to identify small molecule agonists of the TGF-beta/Smad signaling pathway - cell viability counter screen (AID 1346829); further: top concentration of the series differs between compounds; on the % scale 0 is the no-effect control and ±100 the full control effect; nearly all actives have a fitted effect of over 45% in size
How it was run: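 Same-well cytotoxicity: CellTiter-Glo added after the 2 hr room-temperature beta-lactamase substrate step, luminescence measured 30 min later; cells had 5 hr of compound at 37 C.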

[10] = qHTS assay to identify small molecule agonists of the TGF-beta/Smad signaling pathway (AID 1346859; active means well fitted activation curve with a large enough effect in the signal ratio in the repeat runs, not every such curve was filed as active; the % refers to the signal ratio; further: series mostly up to about 77 µM; on the % scale 0 is the no-effect control and ±100 the full control effect)
How it was run: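 HEK 293T cells stably carrying a beta-lactamase reporter driven by the Smad binding element were seeded overnight, exposed to DMSO-dissolved compounds for 5 hr at 37 C, 5% CO2, then loaded with FRET substrate for 2 hr at room temperature.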

[11] = target: Thyrotropin-releasing hormone receptor (Homo sapiens) (UniProt P34981); assay: qHTS assay to identify small molecule antagonists of the thyrotropin-releasing hormone receptor (TRHR) signaling pathway (AID 1346877; active means well fitted inhibition curve with a large enough effect in the repeat runs, not every such curve was filed as active; further: series mostly up to about 51 µM; on the % scale 0 is the no-effect control and ±100 the full control effect)
Thyrotropin-releasing hormone receptor (Homo sapiens), sequence (P34981 whole entry, looked up): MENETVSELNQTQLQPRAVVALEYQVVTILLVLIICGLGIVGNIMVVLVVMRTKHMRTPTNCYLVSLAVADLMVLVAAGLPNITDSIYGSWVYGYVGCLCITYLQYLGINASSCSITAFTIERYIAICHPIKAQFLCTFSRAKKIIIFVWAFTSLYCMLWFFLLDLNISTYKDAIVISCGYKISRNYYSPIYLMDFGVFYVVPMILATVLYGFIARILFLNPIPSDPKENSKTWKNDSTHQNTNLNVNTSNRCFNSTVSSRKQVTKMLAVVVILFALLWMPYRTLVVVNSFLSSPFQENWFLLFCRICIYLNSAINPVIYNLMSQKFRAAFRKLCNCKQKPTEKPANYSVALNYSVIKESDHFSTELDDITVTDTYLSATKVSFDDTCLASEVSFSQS
How it was run: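 Following an 18 h incubation at 37 °C and a 2 h calcium dye load, TRHR-HEK293 cells were exposed to compound (5 min, room temperature) and challenged with TRH, 1 nM final.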

[12] = target: Thyrotropin-releasing hormone receptor (Homo sapiens) (UniProt P34981); assay: qHTS assay to identify small molecule agonists of the thyrotropin-releasing hormone receptor (TRHR) signaling pathway (AID 1346891; calls by dose curve)
How it was run: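 TRHR-expressing HEK293 cells were plated 18 h at 37 °C/5% CO2, loaded with calcium dye 2 h at 37 °C, then given compound in DMSO; fluorescence was read kinetically for 3 min at 1 s intervals.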

[13] = Human pregnane X receptor (PXR) small molecule agonists, qHTS cell viability counter screen (AID 1346977); further: on the % scale 0 is the no-effect control and ±100 the full control effect; nearly all actives have a fitted effect of over 50% in size
How it was run: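 PXR-Luc HepG2 cells in medium with 5% charcoal-stripped FBS were pre-incubated 5hr, then exposed to compounds for 24hr at 37C. Viability was read in the same wells by CellTiter-Fluor fluorescence, reagent added after 23hr with a 1hr incubation.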

[14] = Caspase-3/7 induction in CHO-K1 cells by small molecules, qHTS cell viability counter screen (AID 1346979); further: on the % scale 0 is the no-effect control and ±100 the full control effect; nearly all actives have a fitted effect of over 35% in size
How it was run: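 Wild-type CHO-K1 cells were seeded at 1,500 per well, rested 5hr at 37 C, then exposed to compounds in DMSO. After 16hr, CellTiter-Fluor reagent was added and fluorescence read 1hr later as the viability measure.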

[15] = Caspase-3/7 induction in CHO-K1 cells by small molecules, qHTS assay (AID 1346980); further: on the % scale 0 is the no-effect control and ±100 the full control effect; nearly all actives have a fitted effect of over 15% in size
How it was run: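 Wild-type CHO-K1 cells exposed to compounds for 17hr at 37 C, 5% CO2. Caspase-3/7 activity then measured by Caspase-Glo 3/7 luminescence after 30min at room temperature.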

[16] = Caspase-3/7 induction in HepG2 cells by small molecules, qHTS cell viability counter screen (AID 1346981); further: series mostly up to about 92 µM; on the % scale 0 is the no-effect control and ±100 the full control effect; nearly all actives have a fitted effect of over 30% in size
How it was run: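 Viability determined by CellTiter-Fluor fluorescence in HepG2 wells also used for the luminescent Caspase-Glo 3/7 read. Compounds were present for 16 hr at 37 C, 5% CO2 before reagent addition.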

[17] = target: Nuclear receptor subfamily 1 group I member 2 (Homo sapiens) (UniProt O75469); assay: Human pregnane X receptor (PXR) small molecule agonists, qHTS assay (AID 1346982); further: on the % scale 0 is the no-effect control and ±100 the full control effect; nearly all actives have a fitted effect of over 35% in size
Nuclear receptor subfamily 1 group I member 2 (Homo sapiens), sequence (O75469 whole entry, looked up): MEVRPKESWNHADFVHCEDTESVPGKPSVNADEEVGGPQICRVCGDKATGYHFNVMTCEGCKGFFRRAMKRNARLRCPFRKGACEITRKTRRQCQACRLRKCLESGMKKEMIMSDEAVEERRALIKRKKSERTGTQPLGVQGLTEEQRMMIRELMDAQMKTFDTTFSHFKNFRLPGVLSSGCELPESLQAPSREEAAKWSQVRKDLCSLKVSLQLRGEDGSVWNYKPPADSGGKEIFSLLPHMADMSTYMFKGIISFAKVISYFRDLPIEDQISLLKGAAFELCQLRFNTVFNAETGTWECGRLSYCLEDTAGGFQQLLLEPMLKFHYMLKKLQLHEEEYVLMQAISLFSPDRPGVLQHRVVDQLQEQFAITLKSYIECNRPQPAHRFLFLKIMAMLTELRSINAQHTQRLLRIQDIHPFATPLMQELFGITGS
How it was run: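 Compound-induced hPXR transactivation of a CYP3A4 luciferase reporter was scored in HepG2 PXR-Luc cells over 24 hr at 37 C, 5% CO2, by luminescence.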

[18] = Caspase-3/7 induction in HepG2 cells by small molecules, qHTS assay (AID 1346978); further: on the % scale 0 is the no-effect control and ±100 the full control effect; nearly all actives have a fitted effect of over 15% in size
How it was run: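 Wild-type HepG2 cells, 2,000/well, settled 5 hr at 37 C and 5% CO2, then compound-treated for 17 hr; caspase-3/7 activity read by luminescent Caspase-Glo 3/7 after 30 min at room temperature.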

[19] = qHTS assay to identify small molecule agonists of the estrogen receptor alpha (ER-alpha) signaling pathway in the presence of an antagonist - cell viability counter screen (AID 1259386);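 further: series mostly up to about 92 µM; cells exposed to compounds for 22 h at 37 °C before the viability read; on the % scale 0 is the no-effect control and ±100 the full control effect; nearly all actives have a fitted effect of over 30% in size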
How it was run: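 Viability counter screen using VM7Luc4E2 (full-length ER-alpha, four ERE-luciferase). The cells were treated with compounds alongside ICI-182,780 10.0nM for 22hr, and live-cell protease fluorescence was quantified with CellTiter-Fluor.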

[20] = target: Nuclear receptor subfamily 1 group I member 2 (Rattus norvegicus) (UniProt Q9R1A7); assay: Rat pregnane X receptor (rPXR) activation by small molecules, qHTS assay (AID 1346983); conditions: rPXR luciferase reporter cells, One-Glo luminescence, 24 h; max activation: active compounds read high; further: potency means the concentration at half of the fitted maximal effect; nearly all actives have a fitted effect of over 20% in size
Nuclear receptor subfamily 1 group I member 2 (Rattus norvegicus), sequence (Q9R1A7 whole entry, looked up): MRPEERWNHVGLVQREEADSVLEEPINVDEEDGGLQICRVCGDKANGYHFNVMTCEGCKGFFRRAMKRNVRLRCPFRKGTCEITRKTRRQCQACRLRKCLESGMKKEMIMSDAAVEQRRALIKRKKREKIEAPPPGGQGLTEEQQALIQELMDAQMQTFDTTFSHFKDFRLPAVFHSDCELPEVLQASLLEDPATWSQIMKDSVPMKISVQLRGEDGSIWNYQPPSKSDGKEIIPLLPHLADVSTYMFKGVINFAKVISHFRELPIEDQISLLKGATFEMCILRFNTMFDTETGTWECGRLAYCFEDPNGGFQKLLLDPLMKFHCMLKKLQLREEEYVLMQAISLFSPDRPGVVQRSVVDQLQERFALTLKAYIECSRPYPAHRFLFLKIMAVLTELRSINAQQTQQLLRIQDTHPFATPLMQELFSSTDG
How it was run: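 Cell-based rPXR activation assay: rPXR cells, 2,000 per well, rested 5hr at 37 C, then exposed to compounds in DMSO for 24 hr at 37 C. Luciferase activity read by One-Glo luminescence after 30 min at room temperature.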

CC(=O)SCC(CC(=O)c1ccc(C)cc1)C(=O)O (stereo not given)
inactive: Potency [1] | outcome [2] | outcome [3] | Potency [4] | Potency [5] | outcome [6] | Potency [7] | outcome [8] | outcome [9] | outcome [10] | outcome [11] | Potency [12] | outcome [13] | Potency [14] | outcome [15] | outcome [16] | Potency [17]

C=CC(C)(CCC=C(C)C)OC(=O)C(C)C (stereo not given)
inactive: Potency [1] | outcome [2] | outcome [3] | Potency [4] | Potency [5] | outcome [6] | Potency [7] | outcome [8] | outcome [9] | outcome [11] | Potency [12] | outcome [13] | outcome [18] | Potency [14] | outcome [15] | outcome [16] | Potency [17]

C[C@]12C=CC(=O)C=C1[C@@H](F)C[C@@H]1[C@@H]2[C@@H](O)C[C@@]2(C)[C@H]1CC[C@]2(O)C(=O)CO
active: Potency [20] 12.6 µM
inactive: Potency [1] | outcome [2] | outcome [3] | outcome [19] | outcome [6] | Potency [7] | outcome [8] | outcome [9] | outcome [10] | outcome [11] | Potency [12] | outcome [13] | outcome [18] | Potency [14] | outcome [15] | outcome [16] | Potency [17]

CC/C=C\CCOC(=O)c1ccccc1
inactive: Potency [1] | outcome [2] | outcome [3] | outcome [6] | Potency [7] | outcome [8] | outcome [9] | outcome [10] | outcome [11] | Potency [12] | outcome [13] | outcome [18] | Potency [14] | outcome [15] | outcome [16] | Potency [17]

CN(C)CCCN(C)C
inactive: activation [1] -2.43% [at 8.39 µM] | cAMP activity change [2] 3.11% [at 8.39 µM] | activity change, negative = inhibition [3] 4.29% [at 8.39 µM] | activation [4] -0.0517% [at 8.39 µM] | activity change, negative = inhibition [5] 12.8% [at 8.39 µM] | activity change, negative = cytotoxicity [6] 5.2% [at 8.39 µM] | activity change, negative = cytotoxicity [7] 1.47% [at 8.39 µM] | viability change, negative = cytotoxic [8] -1.68% [at 6.97 µM] | activity change, negative = cytotoxicity [9] 0.619% [at 6.97 µM] | activation [10] -1.23% [at 6.97 µM] | activity, negative = inhibition [11] -3.47% [at 4.65 µM] | activation [12] -0.372% [at 5.23 µM] | activity change, negative = cytotoxicity [13] 11.9% [at 8.39 µM] | caspase activation [18] 0.348% [at 8.39 µM] | activity change, negative = cytotoxicity [14] 2.18% [at 8.39 µM] | caspase-3/7 activation [15] 1.46% [at 8.39 µM] | activity change, negative = cytotoxicity [16] 6.58% [at 8.39 µM] | activation [17] 5.88% [at 8.39 µM]

CCC(C)c1nccnc1OC (stereo not given)
inactive: Potency [1] | outcome [2] | outcome [3] | outcome [19] | outcome [6] | Potency [7] | outcome [9] | outcome [10] | outcome [11] | Potency [12] | outcome [13] | outcome [18] | Potency [14] | outcome [15] | outcome [16] | Potency [17]

Cc1ccc(Br)cc1
inactive: Potency [1] | outcome [2] | outcome [19] | Potency [4] | Potency [5] | outcome [6] | Potency [7] | outcome [8] | outcome [9] | outcome [10] | outcome [11] | Potency [12] | outcome [13] | outcome [18] | Potency [14] | outcome [15] | outcome [16] | Potency [17]
